# Reference: PubChem BioAssay (NCATS)
# Inconclusive results are not listed. Entries that show only a call come without a potency. The source made the active and inactive calls. The call rests on the fitted dose curve; in most records, active means well fitted cell-killing curve with a large enough effect; inconclusive means small, poorly fitted or top-dose-only effect, or effect the other way; inactive means flat fitted curve, though single readings scatter. Numbered stars: 1 amine (or outer) side, 2 acyl side, 3 side chain; on linkers, the order of the positions; unused ones are H or OH. Bridge positions count the residues as written; N and C are the ends. Square brackets hold non-standard residues; d marks the D form. Peptide text beside a SMILES is read from it. I, II: the chains in the order shown. Actinocin(9to1) = Cc1c2oc3c(C)ccc(C(=O)[*:1])c3nc-2c(C(=O)[*:2])c(N)c1=O; NMeV = CN[C@H](C(=O)O)C(C)C; Sar = CNCC(=O)O
# Assay: qHTS of pediatric cancer cell lines to identify multiple opportunities for drug repurposing: Confirmatory screen for control Hh wild type fibroblast cells (AID 1347121); further: nearly all actives have a fitted effect of over 70% in size
# Conditions: viability qHTS; series mostly up to 45.9 µM
# Description: Drug repurposing or repositioning has been offered as a strategy for drug development in oncology programs. This approach has special potential for childhood cancers and other rare or orphan diseases, where the expected return on new drug development has been a disincentive to pharmaceuticals.
# In this project we exploit the poly-pharmacology of drugs to discover new indications via phenotypic screening of a panel of 19 well-characterized cell lines derived from solid tumors seen in children and adolescents. The goal is to identify approved drugs with previously unrecognized anticancer properties that has the potential to reveal new mechanisms and biological processes involved in carcinogenesis or drug resistance. We employed a titration-based paradigm (quantitative high-throughput screening or qHTS), where all compounds were tested at multiple concentrations for their effect on cell viability. Concentration-response curves (CRCs) were derived directly from the primary screen, and both potency and efficacy values were used to identify compounds with robust bioactivity profiles. We screened the NIH Chemical Genomics Center (NCGC) Pharmaceutical Collection (NPC) and Mechanism Interrogation Plate (MIPE) small molecule collections of approved and investigational compounds against these cell lines; and measured metabolically active cells after 48 hours of compound treatment as a proxy for cell viability.
# Assay Submitter: Nathalia J. Martinez, National Center for Advancing Translational Sciences, National Institutes of Health, Rockville, MD, USA; email: natalia.martinez@nih.gov
# [1] Shen, M et al. Quantitative high-throughput phenotypic screening of pediatric cancer cell lines identifies multiple opportunities for drug repurposing. Oncotarget 2017 Dec 19;9(4):4758-4772. PMID 29435139.
# The cells were obtained from University of North Carolina (UNC), Pediatric Preclinical Testing Program (PPT), and Coriell Institute (CI).
# qHTS cell viability assay:
# Cells were assayed in growth media at a density of 500-1,000 cells/well. Five microliters of cells were dispensed into 1,536-well, white, solid-bottom, TC-treated plates (Greiner Bio One) using a multidrop dispenser and incubated at 37 degrees C, 5% CO2, under a humidified atmosphere for 5 hours. Twenty-three nanoliters of compounds and controls (neutral control DMSO or positive control bortezomib at final concentration of 2.3 µM) were subsequently transferred by Kalypsys pintool. For primary screens, the MIPE collection was tested at 11-point dilutions (final concentrations range from 0.78 nM to 46 µM) and the NPC collection at 8-point dilutions (final concentrations range from 0.59 nM to 46 µM). Compounds tested in follow-up screens were assayed at 11-point dilutions. Cells were incubated for 48 hours, followed by addition of 3 µL of CellTiter-Glo (Promega). After a 15 min incubation at room temperature, samples were analyzed for luminescence intensity using a ViewLux High-throughput CCD imager equipped with clear filters.
# Potency means the concentration at half of the fitted maximal effect.
row,Compound,Potency
1,C[C@H]1C[C@H]2[C@@H]3CCC4=CC(=O)C=C[C@]4(C)[C@@]3(Cl)[C@@H](O)C[C@]2(C)[C@@]1(O)C(=O)CO,inactive
2,CC(=O)OCC(=O)[C@@]1(O)CC[C@H]2[C@@H]3CCC4=CC(=O)C=C[C@]4(C)[C@H]3[C@@H](O)C[C@@]21C,inactive
3,C[C@]12CCC(=O)C=C1CC[C@H]1[C@@H]3CC[C@](O)(C(=O)CO)[C@@]3(C)C[C@H](O)[C@@]12F,inactive
4,C[n+]1c2cc(N)ccc2cc2ccc(N)cc21 (tested in a mixture with another compound),7.37 µM (active)
5,O=C(CCCN1CCC(O)(c2ccc(Br)cc2)CC1)c1ccc(F)cc1,inactive
6,CC(=O)Oc1ccc(C(c2ccc(OC(C)=O)cc2)c2ccccn2)cc1,inactive
7,CC(=O)OCC(=O)[C@@]1(OC(C)=O)[C@@H](C)C[C@H]2[C@@H]3C[C@H](F)C4=CC(=O)C=C[C@]4(C)[C@@]3(F)[C@@H](O)C[C@@]21C,inactive
8,CC1(C)O[C@@H]2C[C@H]3[C@@H]4CCC5=CC(=O)CC[C@]5(C)[C@@]4(F)[C@@H](O)C[C@]3(C)[C@]2(C(=O)CCl)O1,inactive
9,CCCCC(=O)O[C@]1(C(=O)CO)CC[C@H]2[C@@H]3CCC4=CC(=O)CC[C@]4(C)[C@H]3[C@@H](O)C[C@@]21C,inactive
10,COc1cc(C=C2CCC/C(=C\c3ccc(O)c(OC)c3)C2=O)ccc1O,inactive
11,C[C@]12C=CC(=O)C=C1CC[C@@H]1[C@@H]2[C@@H](O)C[C@@]2(C)[C@H]1CC[C@]2(O)C(=O)CO,inactive
12,CC(=O)O[C@]1(C(C)=O)CC[C@H]2[C@@H]3C[C@H](C)C4=CC(=O)CC[C@]4(C)[C@H]3CC[C@@]21C,inactive
13,CCC(C(=O)OCCN(CC)CC)c1ccccc1 (stereo unspecified),inactive
14,C=C1C[C@H]2[C@@H]3C=C(C)C4=CC(=O)CC[C@]4(C)[C@H]3CC[C@]2(C)[C@@]1(OC(C)=O)C(C)=O,inactive
15,CC(C)(C(=O)c1cccnc1)c1cccnc1,inactive
16,CC(=O)[C@H]1CC[C@H]2[C@@H]3C[C@H](C)C4=CC(=O)CC[C@]4(C)[C@H]3[C@@H](O)C[C@]12C,inactive

row,Compound,Potency
1,CC(=O)Oc1ccc2c(c1)CC[C@@H]1[C@@H]2CC[C@]2(C)[C@@H](O)CC[C@@H]12,inactive
2,CN(C)/N=N/c1nc[nH]c1C(N)=O,inactive
3,CN(C)C(=S)SC(=S)N(C)C,inactive
4,Oc1ccc(O)cc1,inactive
5,C[C@@H]1C[C@H]2[C@@H]3CCC4=CC(=O)C=C[C@]4(C)[C@@]3(F)[C@@H](O)C[C@]2(C)[C@H]1C(=O)CO,inactive
6,NC(CO)(CO)CO,inactive
7,CCCCC(CC)CN=C(N)NC(N)=NCCCCCCN=C(N)NC(N)=NCC(CC)CCCC (stereo unspecified),2.93 µM (active)
8,CCCCCCC[N+](CC)(CC)CCCCc1ccc(Cl)cc1,9.27 µM (active)
9,OC[C@H]1O[C@@H](n2cnc3c(=S)nc[nH]c32)[C@H](O)[C@@H]1O,inactive
10,CCCC(=O)O[C@]1(C(=O)CO)CC[C@H]2[C@@H]3CCC4=CC(=O)CC[C@]4(C)[C@H]3[C@@H](O)C[C@@]21C,inactive
11,COCc1c(C(C)C)nc(C(C)C)c(/C=C/[C@@H](O)C[C@@H](O)CC(=O)O)c1-c1ccc(F)cc1,inactive
12,"Cc1c2oc3c(C)ccc(C(=O)N[C@@H]4C(=O)N[C@H](C(C)C)C(=O)N5CCC[C@H]5C(=O)N(C)CC(=O)N(C)[C@@H](C(C)C)C(=O)O[C@@H]4C)c3nc-2c(C(=O)N[C@@H]2C(=O)N[C@H](C(C)C)C(=O)N3CCC[C@H]3C(=O)N(C)CC(=O)N(C)[C@@H](C(C)C)C(=O)O[C@@H]2C)c(N)c1=O (I: T[dV]P[Sar][NMeV] / II: T[dV]P[Sar][NMeV]; ester I:1-I:C, II:1-II:C; linker I:N-II:N via Actinocin(9to1))",inactive
13,CC1(C)O[C@@H]2C[C@H]3[C@@H]4C[C@H](F)C5=CC(=O)CC[C@]5(C)[C@H]4[C@@H](O)C[C@]3(C)[C@]2(C(=O)CO)O1,inactive
14,C[C@]12C=CC(=O)C=C1[C@@H](F)C[C@@H]1[C@@H]2[C@@H](O)C[C@@]2(C)[C@H]1CC[C@]2(O)C(=O)CO,inactive
15,NC(=O)CC[C@@H]1NC(=O)[C@H](Cc2ccccc2)NC(=O)[C@H](Cc2ccc(O)cc2)NC(=O)CCSSC[C@@H](C(=O)N2CCC[C@H]2C(=O)N[C@@H](CCCN=C(N)N)C(=O)NCC(N)=O)NC(=O)[C@H](CC(N)=O)NC1=O,inactive
